# Screening data from PubChem BioAssay.
# An excerpt weighted towards active compounds, which were near 1.6% of everything screened.
# KCNQ2 pot: potentiators of rat KCNQ2 potassium channel; CHO-K1 KCNQ2, FluxOR thallium flux fluorescence; active compounds read high; B-score at 10 µM; 310,000 compounds, 0.54% hits;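 active = fluorescence ratio B-score at least 3 SD of library B-scores, with initial fluorescence B-score within 3 of them, cut at about 5.3 in these data; same plate scores as AID 2156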;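 note: B-score of peak minus minimum over baseline fluorescence ratio after K+ and Tl+ stimulus; positive B-score means potentiation of KCNQ2 with more thallium influx and brighter signal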
# KCNQ2 block: KCNQ2 (rat) channel inhibition | 310,000 compounds, 1.1% hits | CHO-K1 KCNQ2, FluxOR thallium flux, 20 min; active compounds read low | AID 2156 | B-score at 10 µM | O88943;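 active = fluorescence ratio B-score at most minus 3 library SDs, with starting brightness B-score within 2 library SDs, cut at about -5.5 in these data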
# Kir21 confirm: confirmation of mouse Kir2.1 potassium channel inhibitors; shares compounds with KCNQ2 pot; Kir2.1-expressing cells, FluxOR thallium flux fluorescence; active compounds read low; Tl flux remaining, % of negative control (active compounds read low), % at 10 µM; 2,300 compounds, 41% hits; AID 2032;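 active = Primary-screen hit whose thallium flux fell at least 3 control SD below untreated wells in both duplicates, with normal baseline fluorescence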;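 note: 0% = blank wells without stimulus and 100% = stimulated no-compound controls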
# Target sequence (P35561 whole entry, looked up): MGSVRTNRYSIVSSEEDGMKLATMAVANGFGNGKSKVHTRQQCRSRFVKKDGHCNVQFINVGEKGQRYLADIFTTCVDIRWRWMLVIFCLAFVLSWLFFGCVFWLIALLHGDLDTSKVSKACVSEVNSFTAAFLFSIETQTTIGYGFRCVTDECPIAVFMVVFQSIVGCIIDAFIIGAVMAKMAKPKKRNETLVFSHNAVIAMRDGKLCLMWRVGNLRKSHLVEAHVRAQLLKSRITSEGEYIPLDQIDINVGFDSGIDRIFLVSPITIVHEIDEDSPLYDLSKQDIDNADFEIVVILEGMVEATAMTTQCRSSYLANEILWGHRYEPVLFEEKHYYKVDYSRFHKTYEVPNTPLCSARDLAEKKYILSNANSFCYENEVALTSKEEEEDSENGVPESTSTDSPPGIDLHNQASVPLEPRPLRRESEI
# HEK293 ctr: counter-screen for Kir2.1 inhibitors: effect in parental HEK293 cells | 2,300 compounds, 19% hits | FluxOR signal as % of negative control (100 = no effect), % at 10 µM | shares compounds with KCNQ2 pot | FluxOR thallium flux fluorescence; 0% = unstimulated blank wells;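 active = dye signal at least 3 control SD above or below untreated wells in both duplicates, raw fluorescence within 3, either direction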;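 note: percent is based on the flux ratio of peak minus minimum fluorescence over baseline F0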
# * = called active by the depositor; i = inactive; / = no result shown.
SMILES,KCNQ2 pot,KCNQ2 block,Kir21 confirm,HEK293 ctr
C=CS(=O)(=O)c1sc(Cl)c(N2CCOCC2)c1[N+](=O)[O-],-6.8,-6.8*,20%*,48%*
COC(c1ccccc1)c1nnc(CCC(=O)N(C)Cc2cccc(-n3cccn3)c2)o1 (stereo not given),/,i,/,/
O=C(COC(=O)Cc1cccc(C(F)(F)F)c1)Nc1ccccc1,1.4,i,/,/
CN1C(=O)C2C(c3ccc(N(C)C)cc3)=NN(Cc3ccccc3)C2C1=O (stereo not given),/,i,/,/
O=C(O)C(Cc1ccccc1)N1C(=O)c2c(Cl)c(Cl)c(Cl)c(Cl)c2C1=O (stereo not given),/,i,/,/
CN(C)CCCN1c2ccccc2Sc2ccc(Cl)cc21,0.4,i,28%*,i
COc1cc(CNc2ccc3[nH]c(=O)[nH]c3c2)cc(Br)c1OCc1ccc(F)cc1,0.06,i,/,/
O=C(/C=C/c1ccccc1O)c1ccco1,/,i,/,/
CN(C)CC/C=C1\c2ccc(F)cc2Sc2cc(F)c(Cl)cc21,/,i,/,/
COc1ccccc1CCNCc1ccc(OC)c(OCc2ccccc2)c1,/,i,i,i
c1ccc(Cc2ccc(OCCCNC3CCCC3)cc2)cc1,0.67,i,44%*,i
Cc1ccc(-c2nnn(CC(=O)N(CCN3CCOCC3)C(C(=O)NC(C)(C)C)c3ccco3)n2)cc1 (stereo not given),/,i,/,/
CCOCC(=O)Nc1c(C(=O)N2CCN(c3ncccn3)CC2)oc2ccccc12,0.31,i,/,/
O=C(Nc1cccc([N+](=O)[O-])c1)NC1CCCCCCC1,/,i,/,/
COCCCNc1nc2nonc2nc1N1CCC(C(C)N2CCOCC2)CC1 (stereo not given),/,i,/,/
COc1ccc(C(=O)Cc2cc3ccccc3oc2=O)cc1,0.14,i,/,/
O=C(Nc1ccccn1)c1cccc(S(=O)(=O)N2CCCC2)c1,/,i,/,/
COc1ccc2[nH]c3c(c2c1)CCN1C(=O)N([C@@H](C)C(=O)NCc2ccc(F)cc2)C(=O)[C@]31C,/,i,/,/
CC(Oc1ccc(Cl)cc1Cl)C(=O)N(C)c1ccccc1 (stereo not given),/,i,50%*,i
COc1ccc(F)cc1S(=O)(=O)N1CC(C)CC(C)C1 (stereo not given),/,i,44%*,i
O=C(NCCc1ccc(Cl)cc1)c1cc(-c2ccncc2)nc2ccccc12,/,i,/,/
CCOc1cc(N2CCOCC2)c(OCC)cc1NC(=O)CN1C(=O)NC(Cc2ccccc2)C1=O (stereo not given),/,i,/,/
CCn1cc(C(=O)NCCc2ccccc2)c(=O)c2cc(S(=O)(=O)N(C)C)ccc21,0.02,i,i,i
CC1CCCCN1C(=O)CSc1nc2cc3c(cc2c(=O)n1Cc1ccc2c(c1)OCO2)OCO3 (stereo not given),/,i,/,/
CC(C)c1nc(SCC(=O)Nc2nccs2)c2ccccc2n1,0.11,i,/,/
SMILES,KCNQ2 pot,KCNQ2 block,Kir21 confirm,HEK293 ctr
CCN(c1nc(C)cc(OC)n1)S(=O)(=O)c1ccccc1,/,i,56%*,74%*
CCn1c(SC/C=C/c2ccccc2)nnc1-c1cccs1,/,i,48%*,i
CN(c1ccccc1)c1ccc(/C=C/[N+](=O)[O-])cc1,/,i,i,i
CC(C)CCC(CCNCc1ccccn1)c1ccc(Cl)cc1 (stereo not given),0.09,i,36%*,i
CC(=O)NS(=O)(=O)c1ccc(NC(=O)CC(C)c2ccccc2)cc1 (stereo not given),1.3,i,/,/
Cc1ccc(CNCc2ccccc2Cl)cc1,/,i,/,/
COc1cccc(CN(CC(=O)NCc2ccccc2)C(=O)c2csnn2)c1,0.04,i,/,/
COc1ccc(C(=O)CN2Cc3ccccc3C2=N)cc1,0.08,i,24%*,i
CCCc1ncc(CN2CCCCC2C(=O)Nc2ccc(Oc3ccccc3)nc2)cn1 (stereo not given),/,i,/,/
Cc1cccc(CSc2nnc([C@@H]3CCCN3C(=O)OC(C)(C)C)o2)c1,/,i,56%*,i
O=C1OC(CO)CN1Cc1ccccc1 (stereo not given),/,i,/,/
C/C(=N/NC(=O)CNC(=O)c1cccc(F)c1)c1ccc2c(c1)CCCC2,0.25,i,/,/
COc1cc(/C=C(\NC(C)=O)C(=O)N2CCCCC2)ccc1OC(C)=O,/,i,/,/
CC(C)(C)n1nnnc1C(c1ccncc1)N1CCCCCC1 (stereo not given),/,i,/,/
CN(CC(=O)Nc1ccc(F)cc1Cl)Cc1cccs1,/,i,/,/
CC1=CC(C)(C)N(C(=O)CNC2CCCCC2)c2cc(C)ccc21,/,i,50%*,i
COc1ccccc1N1CCN(C(=O)c2oc3cc(C)c(C)cc3c2C)CC1,/,i,/,/
